Measurements published in PubChem BioAssay (EPA / NIEHS).
Several values for one entry are separate records, joined by “and”; a condition that tells them apart may be missing. Equal entries are not always repeated. More than one record can exist for a structure, and the calls need not agree. Activity calls are given as the source filed them. Rule for the calls: active = hit-call score of the fitted dose curve at least 0.9, where 1 is the maximum; inactive = score below 0.9.

What follows are compounds tested on Plasminogen activator inhibitor-1 (PAI1), SERPINE1 (gene 5054) (assay: BSK_BE3C_PAI1: BioMAP Diversity Plus: BE3C Assay for Plasminogen activator inhibitor-1 (PAI1) Biomarker Activity (AID 2283037)). Settings: primary human bronchial epithelial cells; actives raise or lower the signal.
Experimental: BSK_BE3C is a cell-based, multiplexed-readout assay that uses bronchial epithelial cell, a human lung primary cell, with measurements taken at 24 hours after chemical dosing in a 96-well plate.BSK_BE3C_PAI1 is an assay component measured in the BSK_BE3C assay. It measures PAI-1 antibody related to regulation of gene expression using ELISA technology.Data from the assay component BSK_BE3C_PAI1 was analyzed into 1 assay endpoint. This assay endpoint, BSK_BE3C_PAI1, was analyzed with bidirectional fitting relative to DMSO as the negative control and baseline of activity. Using a type of binding reporter, gain or loss-of-signal activity can be used to understand changes in the signaling as they relate to the gene SERPINE1. Furthermore, this assay endpoint can be referred to as a primary readout, because this assay has produced multiple assay endpoints where this one serves a signaling function. To generalize the intended target to other relatable targets, this assay endpoint is annotated to the cytokine intended target family, where the subfamily is plasmogen activator inhibitor.
The levels of cell surface (or secreted, indicated by the prefix "s") biomarker endpoints were measured by ELISA. Overt cytotoxicity to cells in confluent adherent cultures (all systems other than the BT system) was assessed by measuring total protein levels using sulforhodamine B (SRB) staining in parallel cultures at the time of biomarker measurements, indicated as SRB endpoints. For proliferation assays for adherent cell types, individual cell types are cultured at sub-confluence and relative cell numbers quantified by SRB staining at time points optimized for each system (48 h: 3C and CASM3C systems; 72 h: BT and HDF3CGF systems; 96 h: SAg system). SRB was performed by staining cells with 0.1% SRB after fixation with 10% TCA and reading wells at 560 nm.Viability and proliferation of PBMC (T cells) was quantified by Alamar Blue reduction for the SAg and BT systems. For PBMC viability (referred to as PBMC Cytotoxicity within the assay endpoint names), cells were plated (75,000/well in a 96-well plate) and then chemical samples added for 1 h before addition of activators, SEB and TSST-1 (20 ng/mL final concentration each). Cells were incubated for 90 h. Then, Alamar Blue (20 uL/well) (Invitrogen, Cat DAL1100) was added for 6 h, and the plates were read with a fluorescence microplate reader at 546/580 nm (excitation/emission). For PBMC proliferation, cells were plated and activated as above but incubated for only 16 h prior to addition of Alamar Blue. Plates were read after 6 h.

Compound	AC50	outcome
FC(F)(I)C(F)(F)C(F)(F)C(F)(F)I	50.8 µM (active)	inactive
FC(F)(F)C(F)(F)C(F)(F)C(F)(F)C(F)(F)C(F)(F)C(F)(F)C(F)(F)F	–	inactive
CCCCC(CC)COP(=O)(O)OCC(CC)CCCC (stereo not given)	16.2 µM (active) and 20 µM (active)	–
CCc1c(Br)c(Br)c(Br)c(Br)c1Br	–	inactive
Oc1ccc(Nc2ccccc2)cc1	7.39 µM (active)	–
FC(F)(F)C(F)(F)C(F)(F)C(F)(F)C(F)(F)C(F)(F)C(F)(F)C(F)(F)CCS	–	inactive
FC(F)(F)C(F)(F)C(F)(F)C(F)(F)C(F)(F)C(F)(F)C(F)(F)I	–	inactive
O[Si](c1ccccc1)(c1ccccc1)c1ccccc1	8.71 µM (active)	–
Nc1ccc([N+](=O)[O-])cc1O	–	inactive
NC(=O)C(F)(F)C(F)(F)C(F)(F)C(F)(F)F	4.8 µM (active)	inactive
O=C(O)C(F)(F)C(F)(F)OC(F)(F)F	–	inactive
CCCCOCCOCCOC(=O)CCCCC(=O)OCCOCCOCCCC	–	inactive
O=S(=O)(OCCOC(F)(F)F)C(F)(F)F	–	inactive
CCCCCCCCC(F)(F)C(F)(F)C(F)(F)C(F)(F)C(F)(F)C(F)(F)F	–	inactive
C=C(C)C(=O)OCC(F)(F)C(F)(F)C(F)(F)F	–	inactive
CCCCCCC(C)OC(=O)CCCCC(=O)OC(C)CCCCCC (stereo not given)	–	inactive
O=C(O)C(F)(OC(F)(F)C(F)(OC(F)(F)C(F)(F)C(F)(F)F)C(F)(F)F)C(F)(F)F (stereo not given)	–	inactive
C=CC(=O)OCC(F)(F)C(F)(F)C(F)(F)C(F)(F)C(F)(F)C(F)(F)C(F)(F)F	–	inactive
CCCCCCCOC(=O)c1ccccc1C(=O)OCCCCCCC	–	inactive

Compound	AC50	outcome
OCCCC(F)(F)C(F)(F)C(F)(F)F	–	inactive
O=C(O)C(F)(F)C(F)(F)C(F)(F)C(F)(F)C(F)(F)C(F)(F)C(F)(F)C(F)(F)Cl	18 µM (active) and 12.2 µM (active)	–
OCC(F)(F)C(F)(F)C(F)(F)C(F)F	–	inactive
O=C(O)C(F)(F)C(F)(F)F	–	inactive
CC(CCl)OP(=O)(OC(C)CCl)OC(C)CCl (stereo not given)	–	inactive
O=C(O)C(F)(F)C(F)(F)C(F)(F)F	–	inactive
FC(F)(F)C(F)(F)CNCC(F)(F)C(F)(F)F	–	inactive
O=C(O)C(F)(OC(F)(F)C(F)(OC(F)(F)C(F)(OC(F)(F)C(F)(F)C(F)(F)F)C(F)(F)F)C(F)(F)F)C(F)(F)F (stereo not given)	–	inactive
FC(F)(F)C(F)(F)C(F)(F)C(F)(F)CCI	–	inactive
OCCCC(F)(F)C(F)(F)C(F)(F)C(F)(F)C(F)(F)C(F)(F)C(F)(F)F	47.1 µM (active) and 30 µM (active)	–
OCC(F)(F)C(F)(F)C(F)(F)C(F)(F)C(F)(F)C(F)(F)F	–	inactive
CCO[Si](CCC(F)(F)C(F)(F)C(F)(F)C(F)(F)C(F)(F)C(F)(F)F)(OCC)OCC	–	inactive
C=CC(=O)OCC(F)(F)C(F)(F)C(F)(F)C(F)(F)COC(=O)C=C	–	inactive
FC(F)(F)C(F)(F)C(F)(F)N(C(F)(F)C(F)(F)C(F)(F)F)C(F)(F)C(F)(F)C(F)(F)F	–	inactive
O=S(=O)(OCC(F)F)C(F)(F)F	–	inactive
CO[Si](OC)(c1ccccc1)c1ccccc1	–	inactive
FC(F)(Br)C(F)(F)C(F)(F)C(F)(F)C(F)(F)C(F)(F)Br	–	inactive
OCC(F)(F)C(F)(F)C(F)(F)C(F)(F)C(F)(F)C(F)F	–	inactive
C=CC(F)(F)C(F)(F)C(F)(F)C(F)(F)C(F)(F)C(F)(F)C(F)(F)C(F)(F)C=C	–	inactive
